Measurements published in PubChem BioAssay (NCATS).
Results filed as inconclusive are left out. Calls of active or inactive are those of the source. Calls follow the shape of the dose curve; as a rule, active = well fitted curve in the direction sought with a large enough effect; inconclusive = small, poorly fitted or top-dose-only effect, or another doubt; inactive = no such curve, though single readings can be large or run the other way.

These compounds were tested against Protein phosphatase 1D (Homo sapiens) (UniProt O15297) (assay: Rhodamine-PBP qHTS Assay for Modulators of WT P53-Induced Phosphatase 1 (WIP1) (AID 1347425)). Settings: recombinant WIP1, Rhodamine-PBP phosphate fluorescence, real-time; series mostly up to 57.5 µM.
Description: Assay Provider (PI): Nathan Coussens Ph.D.
National Center for Advancing Translational Sciences (NCATS), Rockville, MD
National Institute of Health (NIH), Bethesda, Maryland
WT P53-Induced Phosphatase 1 (WIP1) is a member of the magnesium-dependent serine/threonine protein phosphatase (PPM) family and is induced by P53 in response to DNA damage. In several human cancers, the WIP1 protein is overexpressed, which is generally associated with a worse prognosis. Although WIP1 is an attractive therapeutic target, no potent, selective, and bioactive small-molecule modulator with favorable pharmacokinetics has been reported. Phosphatase enzymes are among the most challenging targets for small molecules because of the difficulty of achieving both modulator selectivity and bioavailability. Another major obstacle has been the availability of robust and physiologically relevant phosphatase assays that are suitable for high-throughput screening.
Here, we describe two orthogonal biochemical WIP1 activity assays that utilize phosphopeptides from native WIP1 substrates. We optimized a RapidFire MS assay to quantify the enzymatically dephosphorylated peptide reaction product in a 384-well format. Additionally, a redshifted Rhodamine-PBP fluorescence assay was optimized in a 1,536-well format to enable real-time WIP1 activity measurements through the detection of the orthogonal reaction product, Pi. We validated these two optimized assays by quantitative high-throughput screening against the National Center for Advancing Translational Sciences (NCATS) Pharmaceutical Collection and used secondary assays to confirm and evaluate inhibitors identified in the primary screen.
SEQUENCE No. (e.g., 1, 2, 3, etc.); […] (e.g., Cells, Incubation, Reagent, etc.); VALUE; DESCRIPTION
1; Reagent; 3 uL; WIP1 (6.7 nM), Rh-PBP (13.3 uM), columns 1-48
3; Library Compounds; 23 nL; NCATS Pharmaceutical Collection, column 5-48
4; Control Compounds; DMSO in column 2, GSK2830371 (57.5 uM, final) in 3-fold serial dilutions in column 3, GSK2830371 (1.15 uM, final) in column 4
5; Time; 1 hr; incubation
6; Detection; fluorescence (f0); ViewLux, excitation filter = 525 nm, emission filter = 598 nm
7; Reagent; 1 uL; VEPP-pS-QETFS (40 uM), columns 2-48
8; Detection; fluorescence (f1); ViewLux, excitation filter = 525 nm, emission filter = 598 nm
NOTES (numbers refer to sequence above)
1 & 2; Black medium binding Greiner 1536-well plates (# 789176-F); assay buffer: 50 mM Tris-HCl pH 7.5, 30 mM MgCl2, 1mM TCEP, 0.1 mM EGTA, 75 ug/mL BSA; dispensed with a BioRaptr liquid handler (Beckman Coulter).
3 & 4; Kalypsys pintool (equipped with 1536 pinhead, Wako USA) transfer. Tip wash sequence: DMSO, methanol, 3 sec vacuum dry.
5; Room temperature incubation.
7; VEPPL-pS-QETFS in assay buffer dispensed with a BioRaptr; final reaction conditions: 5 nM WIP1, 10 uM VEPPL-pS-QETFS, 10 uM Rh-PBP, 50 mM Tris-HCl pH 7.5, 30 mM MgCl2, 1 mM TCEP, 0.1 mM EGTA, 75 ug/mL BSA.
8; Measurement taken at 1 min intervals for 11 min. Delta readout = f1 - f0.

Protein phosphatase 1D (Homo sapiens), sequence (O15297 whole entry, looked up): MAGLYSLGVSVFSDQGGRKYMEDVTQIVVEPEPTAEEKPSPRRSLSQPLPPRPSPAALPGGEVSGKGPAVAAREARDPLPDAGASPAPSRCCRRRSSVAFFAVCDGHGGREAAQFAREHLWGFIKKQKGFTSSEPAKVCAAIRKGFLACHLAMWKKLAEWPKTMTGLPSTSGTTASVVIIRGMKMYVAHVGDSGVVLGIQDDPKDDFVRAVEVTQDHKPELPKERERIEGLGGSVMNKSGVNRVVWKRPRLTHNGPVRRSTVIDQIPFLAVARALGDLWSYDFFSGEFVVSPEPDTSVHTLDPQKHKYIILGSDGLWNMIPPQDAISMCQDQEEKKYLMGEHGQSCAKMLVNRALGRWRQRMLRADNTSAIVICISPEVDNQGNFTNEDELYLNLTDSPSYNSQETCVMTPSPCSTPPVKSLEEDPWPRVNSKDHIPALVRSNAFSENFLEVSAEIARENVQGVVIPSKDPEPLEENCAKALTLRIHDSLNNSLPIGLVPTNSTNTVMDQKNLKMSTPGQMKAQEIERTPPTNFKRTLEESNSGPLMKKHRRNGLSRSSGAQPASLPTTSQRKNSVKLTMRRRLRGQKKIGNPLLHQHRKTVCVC

| SMILES | outcome |
| --- | --- |
| CC(=O)N/N=C/c1ccc([N+](=O)[O-])o1 | inactive |
| CCC(C(=O)OCCN(CC)CC)c1ccccc1 (stereo not given) | inactive |
| NCCc1ccn[nH]1 | inactive |
| COc1cccc2c1C(=O)c1c(O)c3c(c(O)c1C2=O)C[C@@](O)(C(C)=O)C[C@@H]3O[C@H]1C[C@H](N)[C@H](O)[C@H](C)O1 | inactive |
| COc1cc2c(cc1OC)[C@@H]1CC(=O)[C@@H](CC(C)C)CN1CC2 | inactive |
| CN(C/C=C/c1ccccc1)Cc1cccc2ccccc12 | inactive |
| CCCCCCCCCCCCCCCCOP(=O)([O-])OCC[N+](C)(C)C | inactive |
| CCCC(=O)O[C@]1(C(=O)CO)CC[C@H]2[C@@H]3CCC4=CC(=O)CC[C@]4(C)[C@H]3[C@@H](O)C[C@@]21C | inactive |
| O=C(OCCOCCO)c1ccccc1Nc1cccc(C(F)(F)F)c1 | inactive |
| COC(=O)C1=C(C)NC(C)=C(C(=O)O[C@@H]2CCCN(Cc3ccccc3)C2)[C@@H]1c1cccc([N+](=O)[O-])c1 | inactive |
| CN1[C@@H]2CC[C@H]1CC(OC(=O)c1c[nH]c3ccccc13)C2 (stereo not given in full) | inactive |
| C#C[C@]1(O)CC[C@H]2[C@@H]3CCc4cc(OC5CCCC5)ccc4[C@H]3CC[C@@]21C | inactive |
| CCCCC(CC)CN=C(N)NC(N)=NCCCCCCN=C(N)NC(N)=NCC(CC)CCCC (stereo not given) | inactive |
| Cc1c(F)c(N2CCNC(C)C2)cc2c1c(=O)c(C(=O)O)cn2C1CC1 (stereo not given) | inactive |
| CC(Cc1cccc(C(F)(F)F)c1)NCCOC(=O)c1ccccc1 (stereo not given) | inactive |
| CN(C)CC/C=C1/c2ccccc2COc2ccc(CC(=O)O)cc21 | inactive |
| O=C(CCN1CCC(c2ccccc2)C1)c1ccc2c(c1)OCCO2 (stereo not given) | inactive |
| COc1cccc2c1C(=O)c1c(O)c3c(c(O)c1C2=O)C[C@@](O)(C(=O)CO)C[C@@H]3O[C@H]1C[C@H](N)[C@H](O)[C@H](C)O1 | inactive |
| CCCCCCCCCCCCCCCCCC(=O)OCC(O)CO (stereo not given) | inactive |
| COC(=O)CCc1ccc(OCC(O)CNC(C)C)cc1 (stereo not given) | inactive |

| SMILES | outcome |
| --- | --- |
| Cc1cccn2c(=O)c(-c3nnn[nH]3)cnc12 | inactive |
| NC(CO)(CO)CO | inactive |
| Cc1cccc(C)c1NC(=O)CN1CCN(CCCC(c2ccc(F)cc2)c2ccc(F)cc2)CC1 | inactive |
| C#C[C@]1(O)CC[C@H]2[C@@H]3CCC4=CC(=O)CC[C@@H]4[C@H]3CC[C@@]21C | inactive |
| CCCCC(=O)O[C@]1(C(=O)CO)CC[C@H]2[C@@H]3CCC4=CC(=O)CC[C@]4(C)[C@H]3[C@@H](O)C[C@@]21C | inactive |
| OC[C@@H](O)[C@@H](O[C@@H]1O[C@H](CO)[C@H](O)[C@H](O)[C@H]1O)[C@H](O)[C@@H](O)CO | inactive |
| CC(=O)OCC(=O)[C@@]1(OC(C)=O)[C@@H](C)C[C@H]2[C@@H]3C[C@H](F)C4=CC(=O)C=C[C@]4(C)[C@@]3(F)[C@@H](O)C[C@@]21C | inactive |
| C[C@]12CCC(=O)C=C1CC[C@H]1[C@@H]3CC[C@](O)(C(=O)CO)[C@@]3(C)C[C@H](O)[C@@]12F | inactive |
| CC(=O)OCC(=O)[C@@]1(O)[C@H](C)C[C@H]2[C@@H]3CCC4=CC(=O)C=C[C@]4(C)[C@@]3(F)[C@@H](O)C[C@@]21C | inactive |
| Cc1onc(-c2c(Cl)cccc2Cl)c1C(=O)N[C@@H]1C(=O)N2[C@@H]1SC(C)(C)[C@@H]2C(=O)O | inactive |
| CC(=O)Nc1c(I)cc(I)c(C(=O)O)c1I | inactive |
| CN(C(=O)CN(CCO)CC(=O)N(C)C(C)(C)Cc1ccccc1)C(C)(C)Cc1ccccc1 | inactive |
| Nc1ccc(C(=O)O)cc1 | inactive |
| C[C@@H]1CN(CCCn2c3ccccc3c3ccccc32)C[C@H](C)N1 | inactive |
| CC[N+](CC)(CCNC(=O)C(=O)NCC[N+](CC)(CC)Cc1ccccc1Cl)Cc1ccccc1Cl | inactive |
| COc1cc(OC)cc(OC)c1 | inactive |
| NC(=O)CC[C@@H]1NC(=O)[C@H](Cc2ccccc2)NC(=O)[C@H](Cc2ccc(O)cc2)NC(=O)CCSSC[C@@H](C(=O)N2CCC[C@H]2C(=O)N[C@@H](CCCN=C(N)N)C(=O)NCC(N)=O)NC(=O)[C@H](CC(N)=O)NC1=O | inactive |
| COc1cccc(OC)c1C(=O)N[C@@H]1C(=O)N2[C@@H]1SC(C)(C)[C@@H]2C(=O)O | inactive |
| CN1CCC(=C2c3ccccc3Sc3ccccc32)CC1 | inactive |
| COc1cc(-c2ccc(=O)[nH]n2)ccc1OC(F)F | inactive |
